Data taken from PubChem BioAssay (NCATS).
Inconclusive results are not listed. The source made the active and inactive calls. The call rests on the fitted dose curve; in most records, active means well fitted cell-killing curve with a large enough effect; inconclusive means small, poorly fitted or top-dose-only effect, or effect the other way; inactive means no such curve, though single readings can be large or run the other way.

assay: Quantitative High-Throughput drug screen in 47 multiple myeloma cell lines against the NCATS MIPE library collection: KMS21BM_JCRB cell viability assay (AID 1918974); settings: ATP luminescence, 48 h; viability: at 45.8 µM unless noted
From the text: PI: Beverly A. Mock Ph.D.
Laboratory of Cancer Biology and Genetics,
Center for Cancer Research, National Cancer Institute,
National Institute of Health, Bethesda, Maryland
Drug resistance and disease progression are common in multiple myeloma (MM) patients, underscoring the need for new therapeutic combinations. […] We hypothesized that effective combinations would reduce MYC expression and enhance p16 activity. […] These preclinical data identify potentially useful drug combinations for evaluation in drug-resistant MM and reveal potential mechanisms of combined drug sensitivity.
Described herein is the primary MIPE qHTS used to cherrypick compounds. Validated compounds were then further tested for potential synergistic activiy.
[1] Peat TJ, Gaikwad SM, Dubois W, Gyabaah-Kessie N, Zhang S, Gorjifard S, Phyo Z, Andres M, Hughitt VK, Simpson RM, Miller MA, Girvin AT, Taylor A, Williams D, D'Antonio N, Zhang Y, Rajagopalan A, Flietner E, Wilson K, Zhang X, Shinn P, Klumpp-Thomas C, McKnight C, Itkin Z, Chen L, Kazandijian D, Zhang J, Michalowski AM, Simmons JK, Keats J, Thomas CJ, Mock BA. Drug combinations identified by high-throughput screening promote cell cycle transition and upregulate Smad pathways in myeloma. Cancer Lett. 2023 Aug 1;568:216284. doi: 10.1016/j.canlet.2023.216284. Epub 2023 Jun 24. PMID: 37356470; PMCID: PMC10408729.
SEQUENCE No. (e.g., 1, 2, 3, etc.); […] (e.g., Cells, Incubation, Reagent, etc.); VALUE and DESCRIPTION.
1; Cells; 5 uL; white, solid bottom 1536-well Greiner assay plate.
2; Compounds; 23 nL; Kalypsis pin tool (Wako USA) equipped with a 1536-well pin head to transfer to the assay plates.
3; Incubation; 48 hours; 37C incubation.
4; Reagent;5uL; CellTiter Glo (Promega).
5; Detector; 425V; Luminescence; Viewlux PerkinElmer.
NOTES (numbers refer to Sequence numbers above)
1. The cell-based screening methods employed in this study were like those previously published. Briefly, the corresponding myeloma cell lines were screened in 1,536-well plates with 500 cells, 5-uL per well for inhibition of cell viability (assessed by measuring ATP levels with CellTiterGlo).
2. NCATS MIPE 4.0 library of approved and investigational drugs were added using the Kalypsis pin tool. Wells treated with DMSO only for 100% viability and media only wells for 0% viability were used as controls.
3. The assay plates were covered and incubated for 48 hours in a 37C, 5% CO2 incubator with controlled humidity.
4. After 48 hours, CellTilter-GloTM luminescent substrate mix (Promega) reagent was added to the assay plate and plates we incubated for 5 min at room temperature.
5. Signal was measured as median relative luminescence units on a ViewLux (PerkinElmer) multiplate reader.
[1] Heske CM, Davis MI, Baumgart JT, Wilson K, Gormally MV, Chen L, Zhang X, Ceribelli M, Duveau DY, Guha R, Ferrer M, Arnaldez FI, Ji J, Tran HL, Zhang Y, Mendoza A, Helman LJ, Thomas CJ. Matrix Screen Identifies Synergistic Combination of PARP Inhibitors and Nicotinamide Phosphoribosyltransferase (NAMPT) Inhibitors in Ewing Sarcoma. Clin Cancer Res. 2017 Dec 1;23(23):7301-7311. doi: 10.1158/1078-0432.CCR-17-1121. Epub 2017 Sep 12. PMID: 28899971; PMCID: PMC6636827.
Potency means the concentration at half of the fitted maximal effect.

| SMILES | Potency | viability |
| --- | --- | --- |
| CO[C@@H](C(=O)N1Cc2[nH]nc(NC(=O)c3ccc(N4CCN(C)CC4)cc3)c2C1)c1ccccc1 | 1.87 µM (active) | – |
| O=C1NC(=O)C(=Cc2ccc3c(c2)OC(F)(F)O3)S1 | 3.32 µM (active) | – |
| C[C@H](NC(=O)C(=O)Nc1ccccc1C(C)(C)C)C(=O)N[C@@H](CC(=O)O)C(=O)COc1c(F)c(F)cc(F)c1F | 6.62 µM (active) | – |
| CC=C(C)C(=O)O[C@H]1C(C)=C[C@]23C(=O)[C@@H](C=C(CO)[C@@H](O)[C@]12O)[C@H]1[C@@H](C[C@H]3C)C1(C)C | 8.33 µM (active) | – |
| CO[C@H]1C[C@@H]2CC[C@@H](C)[C@@](O)(O2)C(=O)C(=O)N2CCCC[C@@H]2C(=O)O[C@H]([C@H](C)C[C@@H]2CC[C@H](OCCO)[C@H](OC)C2)CC(=O)[C@H](C)C=C(C)[C@@H](O)[C@@H](OC)C(=O)[C@H](C)C[C@H](C)C=CC=CC=C1C | 7.43 µM (active) | – |
| COc1cc(N2CCC(N3CCN(C)CC3)CC2)ccc1Nc1ncnc(Nc2ccccc2S(=O)(=O)C(C)C)n1 | inactive | – |
| COc1ccc(-c2oc3c(CC=C(C)C)c(OC4O[C@H](CO)[C@@H](O)[C@H](O)[C@@H]4O)cc(O)c3c(=O)c2OC2O[C@@H](C)[C@H](O)[C@@H](O)[C@@H]2O)cc1 (stereo not given in full) | 9.35 µM (active) | – |
| NC(CO)(CO)CCc1ccc(Sc2cccc(OCc3ccccc3)c2)cc1Cl | 13.2 µM (active) | – |
| O=C1NC(=O)C(=Cc2cccc(C(F)(F)F)c2)S1 | 8.33 µM (active) | – |
| O=C1NC(=O)C(=Cc2ccc(-c3ccc(F)cc3)o2)S1 | 2.09 µM (active) | – |
| O=C(O)C(O)Cc1ccc(O)c(O)c1 (stereo not given) | 0.0083 µM (active) | – |
| NS(=O)(=O)c1cccc2c1C(=O)c1cccc(O)c1C2=O | 0.148 µM (active) | – |
| CN1CCN(CCOc2cc(OC3CCOCC3)c3c(Nc4c(Cl)ccc5c4OCO5)ncnc3c2)CC1 | 1.87 µM (active) | – |
| COCCOc1nc(-c2ccc(Cl)c(Cl)c2)n(-c2ccc(NC(=O)CCl)cc2)n1 | 16.6 µM (active) | – |
| CO[C@H]1C[C@@H]2CC[C@@H](C)[C@@](O)(O2)C(=O)C(=O)N2CCCC[C@@H]2C(=O)O[C@H]([C@H](C)C[C@@H]2CC[C@H](OP(C)(C)=O)[C@H](OC)C2)CC(=O)[C@H](C)C=C(C)[C@@H](O)[C@@H](OC)C(=O)[C@H](C)C[C@H](C)C=CC=CC=C1C | 18.7 µM (active) | – |
| CN(C)Cc1cccc(N=C(c2ccccc2)c2c(O)[nH]c3cc(C(=O)N(C)C)ccc23)c1 | 9.35 µM (active) | – |
| Clc1ccc(C(c2ccc(Cl)cc2)n2cc[n+](CC(OCc3ccc(Cl)cc3Cl)c3ccc(Cl)cc3Cl)c2)cc1 (stereo not given) | 8.33 µM (active) | – |
| O=C(O)C=Cc1ccc(O)c(O)c1 | 13.2 µM (active) | – |
| COC1CCC(N(C(=O)C2CCC(C)CC2)c2cc(C3=CCCCC3)sc2C(=O)O)CC1 (stereo not given) | inactive | – |
| O=C(Nc1c(Cl)cncc1Cl)c1ccc(OC(F)F)c(OCC2CC2)c1 | inactive | – |

| SMILES | Potency | viability |
| --- | --- | --- |
| Cc1ccc(C(=O)Nc2cccc(C(F)(F)F)c2)cc1Nc1nc(-c2cccnc2)nc2c1cnn2C | inactive | – |
| CC1(C)S[C@H]2[C@H](NC(=O)[C@@H](N)c3ccc(O)cc3)C(=O)N2[C@@H]1C(=O)O | 0.296 µM (active) | – |
| COc1ccc(Cc2nccc3cc(OC)c(OC)cc23)cc1OC | inactive | – |
| O=C(O)c1ccc(-c2c[nH]c3ncc(-c4ccccc4)cc23)cc1C1CCCC1 | – | 272% (active) |
| Cc1[nH]c(C=C2C(=O)Nc3ccc(S(=O)(=O)Cc4c(Cl)cccc4Cl)cc32)c(C)c1C(=O)N1CCC[C@H]1CN1CCCC1 | 4.69 µM (active) | – |
| OC[C@H]1O[C@@H](n2cnc3c2NC=NC[C@@H]3O)C[C@H]1O | 0.0042 µM (active) | – |
| CCN(CC)CCOc1ccc(C(=C(Cl)c2ccccc2)c2ccccc2)cc1 | 18.7 µM (active) | – |
| COc1cccc([C@@H](C)NCCCc2ccccc2Cl)c1 | 16.6 µM (active) | – |
| CCn1c(C(=O)N(C2CC2)C2CC2)cc2c3c(ncn3C)c(Nc3cc(C)n(C)n3)nc21 | inactive | – |
| O=C(NCc1ccncc1)C12C[C@H]3C[C@@H](C1)CC(c1ccc(Cl)cc1)(C3)C2 | 13.2 µM (active) | – |
| Oc1ccc(C2CCN(c3ccnc4ccccc34)CC2)cc1O | 23.5 µM (active) | – |
| O=c1c(O)c(-c2ccc(O)cc2)oc2cc(O)cc(O)c12 | 5.9 µM (active) | – |
| CC(C)C(=O)Oc1ccc(CO)cc1[C@H](CCN(C(C)C)C(C)C)c1ccccc1 | inactive | – |
| Clc1ccc(CCC(Cn2ccnc2)Sc2c(Cl)cccc2Cl)cc1 (stereo not given) | 23.5 µM (active) | – |
| NC(=O)c1ccc2nc(-c3ccc(Oc4ccc(Cl)cc4)cc3)[nH]c2c1 | 18.7 µM (active) | – |
| NC1CCC(Nc2nc(Nc3ccc(C(=O)N4CCCCC4)cc3)c3ncn(-c4cccc(F)c4)c3n2)CC1 (stereo not given) | inactive | – |
| Oc1ccc(C2=Cc3ccc(O)cc3OC2)cc1 | 2.35 µM (active) | – |
| CN(C[C@@H]1COCCO1)S(=O)(=O)Nc1ccc2ccc3ncc(-c4cnn(C)c4)cc3c(=O)c2c1 | 5.26 µM (active) | – |
| C=C1C(=O)OC2C=C(C)CCC=C(C)CCC12 (stereo not given) | 26.4 µM (active) | – |
| CC1(C)CCC[C@@]2(C)[C@@H]1CC[C@@]1(C)OC(=O)C[C@H]21 | inactive | – |
